The record followed here is PMC7862700, “An all-to-all approach to the identification of sequence-specific readers for epigenetic DNA modifications on cytosine”.

What all share (experiment): DAPPL (digital affinity profiling via proximity ligation, sequencing); 10 mM Tris-HCl pH 7.5, 50 mM NaCl, 1 mM DTT, 4% glycerol, room temperature, 30 min; GST-TFs on glutathione beads, 16-mer random dsDNA library, 0.1% formaldehyde crosslink after washing; high values mean tight binding
The target in one assay is T1, FEV (Homo sapiens, UniProt Q99581 1-238).
T1 sequence: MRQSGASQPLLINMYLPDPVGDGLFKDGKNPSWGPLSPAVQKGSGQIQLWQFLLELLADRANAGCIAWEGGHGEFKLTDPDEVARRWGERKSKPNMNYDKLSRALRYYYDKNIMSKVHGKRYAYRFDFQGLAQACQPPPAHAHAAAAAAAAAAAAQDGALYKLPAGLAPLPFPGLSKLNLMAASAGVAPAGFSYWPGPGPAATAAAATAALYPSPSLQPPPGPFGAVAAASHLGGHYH
Conditions: protein: recombinant; tags: N-terminal GST; dsDNA, one strand shown. In outline:
(§1)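 Binding signal is each hexamer's read frequency for a factor divided by its frequency in the tag-only sample. The factors were GST-fused human transcription factors from yeast, captured on glutathione beads, DNA-barcoded and pooled with that sample. Pools were incubated with 200 nmole of a random double-stranded 16-mer DNA library in Tris/NaCl/DTT/glycerol buffer at room temperature for 30 min, then washed, crosslinked with 0.1% formaldehyde, proximity-ligated with BsaI/T4 ligase (1 h, 37 °C), PCR-amplified and sequenced on an Illumina NextSeq500.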

The target in the next assay is ETV5 (Homo sapiens, UniProt P41161 1-510). Conditions: protein: recombinant; tags: N-terminal GST; dsDNA, one strand shown. The method, boiled down:
as §1

The next assay deals with HSF1 (Homo sapiens, UniProt Q00613 1-529). Conditions: protein: recombinant; tags: N-terminal GST; chain copies: 3; dsDNA, one strand shown. The method, boiled down:
as §1

Another assay has as its target T2, SPIC (Homo sapiens, UniProt Q8N5J4 1-248).
T2 sequence: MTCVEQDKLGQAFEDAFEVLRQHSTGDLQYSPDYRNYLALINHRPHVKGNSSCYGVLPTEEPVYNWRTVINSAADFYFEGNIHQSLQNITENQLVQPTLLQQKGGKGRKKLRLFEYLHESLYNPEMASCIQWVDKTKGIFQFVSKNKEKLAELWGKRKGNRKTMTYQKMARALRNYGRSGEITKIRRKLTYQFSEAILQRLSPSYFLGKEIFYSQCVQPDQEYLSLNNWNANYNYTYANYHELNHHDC
Conditions: protein: recombinant; tags: N-terminal GST; dsDNA, one strand shown. The method, boiled down: as §1

Another assay deals with ELF4 (Homo sapiens, UniProt Q99607 1-663). To be noted: protein: recombinant; tags: N-terminal GST; dsDNA, one strand shown. The method, boiled down:
as §1

The next assay has as its target T3, ELK4 (Homo sapiens, UniProt P28324-2 1-405).
T3 sequence: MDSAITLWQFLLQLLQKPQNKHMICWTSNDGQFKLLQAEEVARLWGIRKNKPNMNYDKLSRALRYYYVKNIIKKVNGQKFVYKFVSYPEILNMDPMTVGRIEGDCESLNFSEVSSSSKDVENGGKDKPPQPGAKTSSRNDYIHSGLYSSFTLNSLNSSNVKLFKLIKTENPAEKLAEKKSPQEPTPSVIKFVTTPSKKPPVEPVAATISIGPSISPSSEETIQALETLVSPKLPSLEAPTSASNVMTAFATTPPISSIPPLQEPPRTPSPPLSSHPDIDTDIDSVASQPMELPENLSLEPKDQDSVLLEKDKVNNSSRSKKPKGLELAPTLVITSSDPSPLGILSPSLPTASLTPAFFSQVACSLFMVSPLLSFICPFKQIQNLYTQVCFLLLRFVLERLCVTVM
Conditions: protein: recombinant; tags: N-terminal GST; dsDNA, one strand shown. The method, boiled down: as §1

In the next assay the target is T4, ETV2 (Homo sapiens, UniProt O00321 1-342).
T4 sequence: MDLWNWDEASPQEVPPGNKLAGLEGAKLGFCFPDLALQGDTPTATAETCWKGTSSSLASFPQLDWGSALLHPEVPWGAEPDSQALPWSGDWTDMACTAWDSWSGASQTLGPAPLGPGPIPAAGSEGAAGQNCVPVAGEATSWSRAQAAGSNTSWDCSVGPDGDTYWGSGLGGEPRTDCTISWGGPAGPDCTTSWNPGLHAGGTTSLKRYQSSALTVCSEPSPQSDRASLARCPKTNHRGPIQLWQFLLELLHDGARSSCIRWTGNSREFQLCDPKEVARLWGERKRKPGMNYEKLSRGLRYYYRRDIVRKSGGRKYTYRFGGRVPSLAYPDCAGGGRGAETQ
Conditions: protein: recombinant; tags: N-terminal GST; dsDNA, one strand shown. In outline: as §1

In the next assay the target is T5, ELF3 (Homo sapiens, UniProt P78545 1-371).
T5 sequence: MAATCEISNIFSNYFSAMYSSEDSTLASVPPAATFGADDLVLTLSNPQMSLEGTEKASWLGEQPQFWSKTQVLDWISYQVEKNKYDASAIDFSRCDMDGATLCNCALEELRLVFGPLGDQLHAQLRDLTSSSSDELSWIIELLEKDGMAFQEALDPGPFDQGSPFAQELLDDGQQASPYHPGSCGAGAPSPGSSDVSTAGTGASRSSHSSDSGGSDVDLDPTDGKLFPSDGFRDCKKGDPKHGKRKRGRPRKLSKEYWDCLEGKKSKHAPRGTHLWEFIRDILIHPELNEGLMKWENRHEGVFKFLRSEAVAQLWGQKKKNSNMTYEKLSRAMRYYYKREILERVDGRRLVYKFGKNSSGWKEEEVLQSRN
To be noted: protein: recombinant; tags: N-terminal GST; dsDNA, one strand shown. The method, boiled down: as §1

For another assay, the target named is CRX (Homo sapiens, UniProt O43186 1-299). To be noted: protein: recombinant; tags: N-terminal GST; dsDNA, one strand shown. The method, boiled down:
as §1

The target in the next assay is ETV1 (Homo sapiens, UniProt P50549 1-477). Conditions: protein: recombinant; tags: N-terminal GST; dsDNA, one strand shown. The method, boiled down:
as §1

A further assay deals with T6, ERF (Homo sapiens, UniProt P50548 1-548).
T6 sequence: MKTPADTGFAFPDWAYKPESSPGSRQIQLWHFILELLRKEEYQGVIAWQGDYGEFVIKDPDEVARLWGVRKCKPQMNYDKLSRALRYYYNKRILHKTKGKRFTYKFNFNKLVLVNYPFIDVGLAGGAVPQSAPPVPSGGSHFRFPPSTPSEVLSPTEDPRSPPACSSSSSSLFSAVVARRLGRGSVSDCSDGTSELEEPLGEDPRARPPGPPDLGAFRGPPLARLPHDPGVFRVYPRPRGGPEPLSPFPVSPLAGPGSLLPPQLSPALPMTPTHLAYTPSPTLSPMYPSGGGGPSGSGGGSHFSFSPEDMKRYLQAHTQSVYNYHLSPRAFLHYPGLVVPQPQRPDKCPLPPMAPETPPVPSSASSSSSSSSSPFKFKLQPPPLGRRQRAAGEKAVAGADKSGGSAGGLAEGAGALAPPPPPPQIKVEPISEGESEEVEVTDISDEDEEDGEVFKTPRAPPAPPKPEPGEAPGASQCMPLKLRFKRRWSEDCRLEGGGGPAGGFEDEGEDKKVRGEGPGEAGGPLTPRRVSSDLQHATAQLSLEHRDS
Conditions: protein: recombinant; tags: N-terminal GST; dsDNA, one strand shown. In outline:
as §1

The next assay concerns the target T7, ETV3L (Homo sapiens, UniProt Q6ZN32 1-361).
T7 sequence: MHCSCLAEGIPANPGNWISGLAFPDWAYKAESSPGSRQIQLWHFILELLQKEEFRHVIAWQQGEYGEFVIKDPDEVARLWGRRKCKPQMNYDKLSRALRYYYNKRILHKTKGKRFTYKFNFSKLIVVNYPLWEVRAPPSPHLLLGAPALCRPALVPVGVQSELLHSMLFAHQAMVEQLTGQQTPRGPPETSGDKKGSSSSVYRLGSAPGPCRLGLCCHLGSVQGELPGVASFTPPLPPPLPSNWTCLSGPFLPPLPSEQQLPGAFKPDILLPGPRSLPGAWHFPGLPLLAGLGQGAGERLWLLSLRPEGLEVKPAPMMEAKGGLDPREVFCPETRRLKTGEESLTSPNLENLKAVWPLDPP
To be noted: protein: recombinant; tags: N-terminal GST; dsDNA, one strand shown. The method, boiled down: as §1

Another assay concerns the target T8, ETS2 (Homo sapiens, UniProt P15036 1-469).
T8 sequence: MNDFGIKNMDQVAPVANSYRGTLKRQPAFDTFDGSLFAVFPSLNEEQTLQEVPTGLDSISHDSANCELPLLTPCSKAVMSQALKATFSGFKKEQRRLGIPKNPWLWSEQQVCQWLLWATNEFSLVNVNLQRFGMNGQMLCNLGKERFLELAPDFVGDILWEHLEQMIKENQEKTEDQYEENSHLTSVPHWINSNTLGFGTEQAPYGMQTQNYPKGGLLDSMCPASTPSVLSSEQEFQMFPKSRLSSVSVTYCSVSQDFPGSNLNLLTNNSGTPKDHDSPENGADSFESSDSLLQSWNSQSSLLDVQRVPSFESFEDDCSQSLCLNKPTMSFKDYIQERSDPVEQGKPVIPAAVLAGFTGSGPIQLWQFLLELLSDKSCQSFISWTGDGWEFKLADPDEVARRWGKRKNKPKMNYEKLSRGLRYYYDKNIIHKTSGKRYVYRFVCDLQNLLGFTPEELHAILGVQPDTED
To be noted: protein: recombinant; tags: N-terminal GST; dsDNA, one strand shown. In outline: as §1

A further assay deals with T9, SPDEF (Homo sapiens, UniProt O95238 1-335).
T9 sequence: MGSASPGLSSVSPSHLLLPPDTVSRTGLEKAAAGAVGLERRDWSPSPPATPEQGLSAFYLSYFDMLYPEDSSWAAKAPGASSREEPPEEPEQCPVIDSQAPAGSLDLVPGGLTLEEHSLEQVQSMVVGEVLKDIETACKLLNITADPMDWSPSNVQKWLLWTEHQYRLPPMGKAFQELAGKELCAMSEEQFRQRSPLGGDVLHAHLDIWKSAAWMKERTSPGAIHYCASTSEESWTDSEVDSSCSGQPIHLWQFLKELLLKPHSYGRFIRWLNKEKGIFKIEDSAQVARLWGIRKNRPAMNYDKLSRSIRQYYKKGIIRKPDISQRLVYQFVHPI
To be noted: protein: recombinant; tags: N-terminal GST; dsDNA, one strand shown. In outline:
as §1

Another assay addresses T10, ETV7 (Homo sapiens, UniProt Q9Y603 1-341).
T10 sequence: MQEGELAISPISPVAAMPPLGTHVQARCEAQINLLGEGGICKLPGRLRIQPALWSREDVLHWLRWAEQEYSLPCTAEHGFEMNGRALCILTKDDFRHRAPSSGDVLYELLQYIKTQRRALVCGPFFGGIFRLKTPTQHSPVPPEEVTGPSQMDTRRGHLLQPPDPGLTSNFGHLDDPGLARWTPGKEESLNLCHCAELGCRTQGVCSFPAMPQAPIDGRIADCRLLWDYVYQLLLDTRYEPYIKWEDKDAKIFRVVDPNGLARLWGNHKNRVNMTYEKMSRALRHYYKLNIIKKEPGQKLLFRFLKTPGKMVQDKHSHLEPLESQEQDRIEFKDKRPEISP
To be noted: protein: recombinant; tags: N-terminal GST; dsDNA, one strand shown. The method, boiled down: as §1

Another assay concerns the target T11, ELF5 (Homo sapiens, UniProt Q9UKW6-2 1-255).
T11 sequence: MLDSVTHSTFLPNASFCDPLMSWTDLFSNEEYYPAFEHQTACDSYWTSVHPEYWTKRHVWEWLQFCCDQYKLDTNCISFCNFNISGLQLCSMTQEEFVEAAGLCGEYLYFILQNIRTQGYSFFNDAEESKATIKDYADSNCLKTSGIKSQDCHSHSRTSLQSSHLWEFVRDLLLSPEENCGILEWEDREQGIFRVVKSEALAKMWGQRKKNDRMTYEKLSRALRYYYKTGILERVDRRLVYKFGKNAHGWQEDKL
Conditions: protein: recombinant; tags: N-terminal GST; dsDNA, one strand shown. In outline: as §1

For another assay, the target named is T12, ETV3 (Homo sapiens, UniProt P41162-2 1-143).
T12 sequence: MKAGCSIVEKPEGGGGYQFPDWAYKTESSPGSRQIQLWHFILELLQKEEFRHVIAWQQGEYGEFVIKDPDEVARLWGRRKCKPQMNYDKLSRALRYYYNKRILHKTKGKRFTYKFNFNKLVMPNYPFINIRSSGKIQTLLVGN
Conditions: protein: recombinant; tags: N-terminal GST; dsDNA, one strand shown. In outline: as §1

In the next assay the target is ETV6 (Homo sapiens, UniProt P41212 1-452). To be noted: protein: recombinant; tags: N-terminal GST; dsDNA, one strand shown. The method, boiled down: as §1
Sequence of ETV6 (P41212 whole entry): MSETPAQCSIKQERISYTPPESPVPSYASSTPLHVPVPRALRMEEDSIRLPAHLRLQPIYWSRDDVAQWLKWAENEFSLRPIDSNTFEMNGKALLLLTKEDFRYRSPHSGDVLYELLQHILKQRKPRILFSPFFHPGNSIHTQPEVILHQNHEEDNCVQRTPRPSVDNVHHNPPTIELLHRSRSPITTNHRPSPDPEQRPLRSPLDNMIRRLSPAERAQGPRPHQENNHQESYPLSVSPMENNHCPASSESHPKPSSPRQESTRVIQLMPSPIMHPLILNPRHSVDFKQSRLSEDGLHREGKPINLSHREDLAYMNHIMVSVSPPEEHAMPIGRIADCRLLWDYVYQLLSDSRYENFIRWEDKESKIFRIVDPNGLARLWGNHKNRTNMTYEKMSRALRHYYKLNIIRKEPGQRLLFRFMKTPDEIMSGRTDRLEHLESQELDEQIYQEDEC

Sequence of HSF1 (Q00613 whole entry): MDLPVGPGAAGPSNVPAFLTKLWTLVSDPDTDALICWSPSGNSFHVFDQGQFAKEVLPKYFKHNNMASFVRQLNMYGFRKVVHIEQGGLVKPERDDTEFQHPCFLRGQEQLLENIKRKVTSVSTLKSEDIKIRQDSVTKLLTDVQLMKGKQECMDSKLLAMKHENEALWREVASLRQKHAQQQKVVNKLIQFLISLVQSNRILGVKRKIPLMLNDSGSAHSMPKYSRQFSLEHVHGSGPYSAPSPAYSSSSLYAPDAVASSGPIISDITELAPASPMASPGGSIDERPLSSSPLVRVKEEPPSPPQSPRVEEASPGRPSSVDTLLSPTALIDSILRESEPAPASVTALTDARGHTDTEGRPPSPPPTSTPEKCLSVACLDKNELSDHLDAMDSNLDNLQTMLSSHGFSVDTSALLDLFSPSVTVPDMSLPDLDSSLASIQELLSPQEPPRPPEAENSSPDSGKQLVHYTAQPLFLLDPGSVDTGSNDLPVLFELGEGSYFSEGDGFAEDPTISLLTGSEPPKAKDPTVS
Sequence of ELF4 (Q99607 whole entry): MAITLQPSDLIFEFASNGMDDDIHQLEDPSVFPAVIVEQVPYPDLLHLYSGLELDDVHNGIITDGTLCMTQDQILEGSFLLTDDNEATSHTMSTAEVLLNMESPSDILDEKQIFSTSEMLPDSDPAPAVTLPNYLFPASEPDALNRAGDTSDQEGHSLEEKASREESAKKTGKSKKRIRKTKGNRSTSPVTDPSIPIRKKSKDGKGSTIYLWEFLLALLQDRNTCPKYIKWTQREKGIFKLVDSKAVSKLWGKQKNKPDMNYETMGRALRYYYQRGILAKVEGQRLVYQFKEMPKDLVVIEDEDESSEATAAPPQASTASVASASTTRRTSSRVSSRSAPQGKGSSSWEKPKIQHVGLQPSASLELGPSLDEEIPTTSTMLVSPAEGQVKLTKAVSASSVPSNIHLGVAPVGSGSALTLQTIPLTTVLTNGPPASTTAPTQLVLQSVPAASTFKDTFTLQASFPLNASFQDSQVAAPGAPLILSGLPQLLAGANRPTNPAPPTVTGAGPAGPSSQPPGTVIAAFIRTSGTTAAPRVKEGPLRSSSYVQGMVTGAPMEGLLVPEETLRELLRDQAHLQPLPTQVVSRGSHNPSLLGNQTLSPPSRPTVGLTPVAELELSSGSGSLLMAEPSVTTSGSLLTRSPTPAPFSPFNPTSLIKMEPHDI
Sequence of ETV5 (P41161 whole entry): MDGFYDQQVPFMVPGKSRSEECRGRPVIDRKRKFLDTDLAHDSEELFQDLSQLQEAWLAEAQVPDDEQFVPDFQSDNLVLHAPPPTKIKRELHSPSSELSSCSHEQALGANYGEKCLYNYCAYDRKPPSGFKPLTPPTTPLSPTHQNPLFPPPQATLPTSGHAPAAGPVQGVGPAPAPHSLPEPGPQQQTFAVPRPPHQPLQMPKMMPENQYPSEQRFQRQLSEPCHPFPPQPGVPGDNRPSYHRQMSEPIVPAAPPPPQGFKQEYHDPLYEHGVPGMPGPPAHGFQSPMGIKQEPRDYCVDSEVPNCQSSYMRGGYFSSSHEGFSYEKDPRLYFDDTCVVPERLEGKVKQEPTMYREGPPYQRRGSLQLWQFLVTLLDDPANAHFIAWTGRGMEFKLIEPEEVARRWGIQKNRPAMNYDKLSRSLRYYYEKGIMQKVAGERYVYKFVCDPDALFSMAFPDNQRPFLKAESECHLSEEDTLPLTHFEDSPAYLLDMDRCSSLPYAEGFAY
Sequence of CRX (O43186 whole entry): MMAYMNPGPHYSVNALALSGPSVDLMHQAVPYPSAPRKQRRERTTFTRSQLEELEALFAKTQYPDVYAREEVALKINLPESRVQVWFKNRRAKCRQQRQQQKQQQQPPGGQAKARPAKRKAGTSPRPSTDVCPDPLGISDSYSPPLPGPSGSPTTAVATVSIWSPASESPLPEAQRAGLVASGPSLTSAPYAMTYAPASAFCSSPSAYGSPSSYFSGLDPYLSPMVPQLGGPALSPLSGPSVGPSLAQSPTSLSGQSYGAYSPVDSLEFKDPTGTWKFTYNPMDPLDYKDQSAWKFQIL
Sequence of ETV1 (P50549 whole entry): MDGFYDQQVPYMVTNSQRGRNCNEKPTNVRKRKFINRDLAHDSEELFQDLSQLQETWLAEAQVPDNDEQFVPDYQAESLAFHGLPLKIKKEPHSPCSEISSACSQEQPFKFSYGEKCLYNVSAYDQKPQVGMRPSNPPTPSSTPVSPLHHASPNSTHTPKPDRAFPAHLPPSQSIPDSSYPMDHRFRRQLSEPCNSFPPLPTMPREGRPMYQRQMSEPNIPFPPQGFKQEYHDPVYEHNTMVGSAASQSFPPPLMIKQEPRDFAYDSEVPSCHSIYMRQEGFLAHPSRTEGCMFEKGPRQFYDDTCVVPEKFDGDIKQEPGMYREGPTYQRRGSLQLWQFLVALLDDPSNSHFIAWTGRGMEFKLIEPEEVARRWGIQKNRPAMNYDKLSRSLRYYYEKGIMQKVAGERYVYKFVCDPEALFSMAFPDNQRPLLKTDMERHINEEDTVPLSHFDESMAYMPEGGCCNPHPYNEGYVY

In the case of CTACGA, the binding signal with FEV is 1.34 fold enrichment (6-mer frequency, TF over GST control); with ETV5, 1.2 fold enrichment (6-mer frequency, TF over GST control); in the assay with HSF1 it was 1.25 fold enrichment (6-mer frequency, TF over GST control); with SPIC, 1.17 fold enrichment (6-mer frequency, TF over GST control); in the assay with ELF4 it was 1.24 fold enrichment (6-mer frequency, TF over GST control); in the assay with ELK4, 1.22 fold enrichment (6-mer frequency, TF over GST control). In addition, the binding signal was 1.47 fold enrichment (6-mer frequency, TF over GST control) with ETV2; 1.5 fold enrichment (6-mer frequency, TF over GST control) with ELF3; 1.21 fold enrichment (6-mer frequency, TF over GST control) with CRX; 1.19 fold enrichment (6-mer frequency, TF over GST control) with ETV1; 1.23 fold enrichment (6-mer frequency, TF over GST control) with ERF; 1.24 fold enrichment (6-mer frequency, TF over GST control) with ETV3L. For the same sequence, the binding signal with ETS2 is 1.25 fold enrichment (6-mer frequency, TF over GST control); with SPDEF, 1.17 fold enrichment (6-mer frequency, TF over GST control); in the assay with ETV7, 1.26 fold enrichment (6-mer frequency, TF over GST control); in the assay with ELF5, 1.19 fold enrichment (6-mer frequency, TF over GST control); in the assay with ETV3 it was 1.15 fold enrichment (6-mer frequency, TF over GST control); with ETV6 it was 1.16 fold enrichment (6-mer frequency, TF over GST control).
